Structures are written as SMILES. Where “and” joins values, the source holds several entries; their conditions need not be identical. Equal entries are not always repeated. More than one record can exist for a structure, and the calls need not agree. Calls of active or inactive are those of the source. The calls were made as follows: active = hit-call score of the fitted dose curve at least 0.9, where 1 is the maximum; inactive = score below 0.9.

The experiment in a line: ATG_MRE_CIS: Attagene CIS-FACTORIAL HepG2 Assay for human Metal Responsive Element (MRE) (AID 2282954). The settings on record: HepG2 MRE cis-reporter transcription, Attagene multiplex; actives raise or lower the signal. As to the method:
ATG_CIS is a cell-based, multiplexed-readout assay that uses HepG2, a human liver cell line, with measurements taken at 24 hours after chemical dosing in a 24-well plate.ATG_MRE_CIS is one of 52 assay component(s) measured or calculated from the ATG_CIS assay. It is designed to make measurements of mRNA induction, a form of inducible reporter, as detected with fluorescence intensity signals by Reverse transcription polymerase chain reaction (RT-PCR) and Capillary electrophoresis technology.Data from the assay component ATG_MRE_CIS was analyzed into 1 assay endpoint. This assay endpoint, ATG_MRE_CIS, was analyzed with bidirectional fitting relative to DMSO as the negative control and baseline of activity. Using a type of inducible reporter, measures of mRNA for gain or loss-of-signal activity can be used to understand the reporter gene at the transcription factor-level as they relate to the gene MTF1. Furthermore, this assay endpoint can be referred to as a primary readout, because this assay has produced multiple assay endpoints where this one serves a reporter gene function. To generalize the intended target to other relatable targets, this assay endpoint is annotated to the dna binding intended target family, where the subfamily is zinc finger.
Human liver HepG2 cells are transiently transfected with multiple reporter transcription units (MRTUs) in 6-well plates using FuGene 6 reagent (Roche; 3 ml FuGene/1 mg DNA). The MRTU constructs are regulated by a cis-regulating element (promoter). […] A major difference between the CIS and TRANS system is that in CIS activities of endogenous TFs are measured, whereas the TRANS assay evaluates changes in activities of exogenous, chimeric NR-Gal4 proteins. […] At the end of 24 hour incubation, total RNA was isolated using TriZol reagent (Invitrogen). The isolated RNA is then reverse-transcribed using oligo(dT) primer and Mo-MLV reverse transcriptase (Invitrogen) with DNAse I (Ambion) treatment for 30 min. The one-tenth of the produced cDNA was amplified by PCR using Taq DNA polymerase (Invitrogen) and two reporter sequence-specific primers. The PCR products were fluorescently labeled by primer extension with 6-arboxyfluorescein (6-FAM) 5'-labeled reporter sequence-specific primer (2 min at 95 C, 20 s at 68 C and 10 min at 72 C) and these products were digested with 5U of HpaI (New England Biolabs) for 2h at 37 C. The fragments were purified using Qiaquick PCR columns (Qiagen), analyzed on an ABI 3130xL genetic analyzer (Applied Biosystems) with peak positions identified by using a set of X-rhodamine (ROX)-labeled MapMarker1000 molecular weight standards (BioVentures). The raw capillary electrophoresis data was processed using Attagraph software (Attagene).
Regarding `CC1=CCC(C(C)(C)O)CC1` (stereo not given), the result was inactive.
Broadly, the AC50 is the concentration at which the activity in the assay is half-maximal. For `C[C@]12CC[C@@H]3c4ccc(O)cc4CC[C@H]3[C@@H]1CC[C@@H]2O`, the molecule was classed as inactive; the concentration at half-maximal activity (AC50) was 31.8 µM (active) and 21 µM (active) and 25.8 µM (active).
For the molecule `CC12CCC(C1)C(C)(C)C2O` (stereo not given), the outcome was inactive.
Same read-out and setting: under `CCCCCC#CC(=O)OC` stands “inactive”.
The same measure, in the same setting: under `CCC(C)COC(=O)CC(C)C` (stereo not given) stands “inactive”; under `c1ccc(OCCOc2ccccc2)cc1`, “inactive”.
On the same count and under the same terms, under `CC(=O)c1cccnc1` stands “inactive”; under `Cc1cc(O)c(C)c(C)c1O`, “inactive”.
`CC(C)(C)c1cc(CCC(=O)OCCSCCOC(=O)CCc2cc(C(C)(C)C)c(O)c(C(C)(C)C)c2)cc(C(C)(C)C)c1O`: the call was inactive.
Still for that read-out and setting: for `NS(=O)(=O)c1cc(C(=O)O)c(NCc2ccco2)cc1Cl` the value was “inactive”.
Still for that read-out and setting: for `CC/C=C\CCOC(=O)C(C)C` the value was “inactive”.
For the molecule `CC1=CC(C)C(C=O)C(C)C1` (stereo not given) (tested in a mixture with another compound), the outcome was inactive.
Still for that read-out and setting: for `CCC(CC)CO` the value was “inactive”.
The same measure, in the same setting: under `c1ccc(Cc2ccccc2)cc1` stands “inactive”; under `C=CC(C)CCCC(C)(C)O` (stereo not given), “inactive”.
For `C=C(C)C(N)=O`, the molecule was called inactive.
As for `CC(=O)OCC=C(C)CCC=C(C)CCC=C(C)C`, the half-maximal activity concentration (AC50) was 100 µM (active).
With `CC(=O)CCc1ccc(O)cc1`, the molecule was called inactive.
Still for that read-out and setting: under `CCC=C(C)C=O` stands “inactive”.
`CCC(=O)OCC=Cc1ccccc1`: the call was inactive.
On the same count and under the same terms, under `Brc1cc(Br)cc(Br)c1` stands “inactive”.
In the case of `CCCO`, the call was inactive.
The same measure, in the same setting: for `COc1cc(OC)c2ccc(=O)oc2c1` the value was “inactive”; for `CC1COC(=O)O1` (stereo not given), “inactive”; for `CC(C)Cc1ccc(C(C)C(=O)O)cc1` (stereo not given), “inactive”.
Still for that read-out and setting: for `Cc1cc(N)n(-c2ccccc2)n1` the value was “inactive”; for `CCCCN(CCO)CCO`, “inactive”.
Same read-out and setting: for `CCCC(O)C(CC)CO` (stereo not given) the value was “inactive”; for `O=C1OC2(c3ccc(O)cc3Oc3cc(O)ccc32)c2ccccc21`, “inactive”.
For the molecule `CC(O)CN` (stereo not given), the outcome was inactive.
The same measure, in the same setting: under `CC(C)(O)CCc1ccccc1` stands “inactive”; under `C1COCO1`, “inactive”.
The same measure, in the same setting: under `S=c1[nH][nH]c(=S)s1` stands “inactive”.
The same measure, in the same setting: under `CCCO[Si](OCCC)(OCCC)OCCC` stands “inactive”; under `O=S(=O)(O)CCCN1CCOCC1`, “inactive”; under `CC(=O)OC(C)(C)C1CC=C(C)CC1` (stereo not given), “inactive”.
As to `CCCCOCCOCCO`, the molecule was classed as inactive.
On the same count and under the same terms, under `CC1(C)CC(=O)CC(C)(C)N1` stands “inactive”.
The same measure, in the same setting: under `CC1=CC(O)CC(C)(C)C1` (stereo not given) stands “inactive”.

Values taken from PubChem BioAssay (EPA / NIEHS).
